# Laboratory results published in the supplement of paper PMC4723716.
# ± gives the uncertainty stated by the source. Whole data set: some 9,900 compounds, median “viability index relative to DMSO control” near 1, cut for the lowest 2% near 0.85. This is one part of a sample in which the lowest values are shown more often than they occur.
# Tested on: Plasmodium falciparum NF54 stage V gametocytes
# Assay: viability index relative to DMSO control (fraction); higher = less gametocyte killing
# Details: 2.5 µM, incubation time: 72 h
# How it was run: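 P. falciparum NF54 stage V gametocytes in serum-free screening medium (0.75% gametocytemia, 1.25% hematocrit, 10 µl) were incubated with compound at 2.5 µM in 1,536-well plates for 72 hr at 37°C under low oxygen. Then 3 µl of 2.5 µM MitoTracker Red CMXRos plus 0.13% saponin was added for one to two hours. One field per well was imaged, 20–70 µm2 red particles were counted, and the viability index was the count divided by the plate mean of DMSO wells.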
# [1] = library set: Broad Institute DOS
# [2] = library set: Broad Institute Blood Stage
compound,measurement,setting,value
C[C@H](CO)N1C[C@H](C)[C@@H](CN(C)S(=O)(=O)c2ccccc2F)Oc2ncc(/C=C/c3ccccc3)cc2C1=O,viability index,[1],1.05 ± 0.049
C[C@H](CO)N1C[C@H](C)[C@H](CN(C)C(=O)NC2CCCCC2)Oc2ncc(-c3cccc(F)c3)cc2C1=O,viability index,[1],1.01 ± 0.084
CO[C@@H]1CN(C)C(=O)c2cc(NC(=O)Nc3cccc(Cl)c3)ccc2OC[C@@H](C)N(C(=O)Nc2c(C)noc2C)C[C@H]1C,viability index,[1],1.052 ± 0.0092
CO[C@H]1CC[C@@H]2CCOc3c(C#N)cccc3C(=O)N(C)C[C@@H](OC)[C@@H](C)C(=O)N(C)C[C@@H]1O2,viability index,[1],1 ± 0.023
Cc1ccc(S(=O)(=O)Nc2cccc3c2O[C@H](CN(C)C(=O)Nc2ccc(C(F)(F)F)cc2)[C@@H](C)CN([C@H](C)CO)C3=O)cc1,viability index,[1],1.02 ± 0.029
CCc1nc(N2[C@@H](C#N)[C@@H](c3ccccc3-c3ccccc3C)[C@@H]2CO)sc1C,viability index,[1],1.08 ± 0.12
Cc1ccccc1S(=O)(=O)N1C[C@@H]2N[C@H](C1)[C@@H]2c1ccc(/C=C/c2ccccc2)cc1,viability index,[1],0.771 ± 0.028
Cc1ccccc1S(=O)(=O)N1C[C@@H]2N[C@H](C1)[C@H]2c1ccc(-c2cccc(C#N)c2)cc1,viability index,[1],1.03 ± 0.033
COc1ccc2c3c([C@@H](CO)NC[C@]33CCN(Cc4ccncc4)CC3)n(C)c2c1,viability index,[1],1.01 ± 0.045
COc1ccc2c3c([C@@H](CO)NC[C@]33CCN(Cc4ccc(cc4)-c4ccccn4)CC3)n(C)c2c1,viability index,[2],0.946 ± 0.052
COC(=O)C[C@@H]1C[C@@H]2c3cc(NC(=O)c4ccc5c(c4)OCO5)ccc3O[C@@H]2[C@H](CO)O1,viability index,[1],0.991 ± 0.033
COc1ccc(-c2ccc([C@H]3[C@@H]4CN(S(=O)(=O)c5ccccc5C)C[C@H]3N4)cc2)cc1,viability index,[1],0.916 ± 0.068
CC(C)(C)[S@@](=O)N1Cc2cc(C(=O)NCCc3ccncc3)nc(-c3cccc(-c4ccccc4)c3)c2[C@H]1CCO,viability index,[2],0.763 ± 0.047
COc1ccccc1CN1CC[C@@H]2[C@H]1c1cc(C3=CCCCC3)ccc1N[C@@H]2CO,viability index,[1],0.8126 ± 0.0046
CCS(=O)(=O)N(C)C[C@@H]1N[C@H](CO)[C@@H]1c1ccc(-c2ccccc2F)cc1,viability index,[1],1.05 ± 0.031
O=S(=O)(c1ccccc1)N1CCCCN2[C@H](C1)[C@@H](c1ccc(C#CC3CCCC3)cc1)[C@@H]2CO,viability index,[1],0.907 ± 0.07
C[C@@H](NC(=O)C[C@H]1C=C[C@@H](NS(=O)(=O)c2cccc(F)c2)[C@H](CO)O1)c1ccccc1,viability index,[1],1.17 ± 0.04
COc1ccc2c3c([C@@H](CO)N(C[C@]33CCN(CC4CCOCC4)CC3)C(=O)NC(C)C)n(C)c2c1,viability index,[1],0.97 ± 0.013
CO[C@H](CN(C)S(=O)(=O)c1ccc(C)cc1)[C@H](C)CN(C(=O)Nc1ccccc1F)[C@@H](C)CO,viability index,[1],0.986 ± 0.025
Fc1cccc(-c2ccc([C@@H]3[C@@H]4CN(Cc5cncnc5)C[C@H]3N4)cc2)c1,viability index,[1],1.04 ± 0.06
COc1ccc2c3c([nH]c2c1)[C@H](CO)N(Cc1ccc(Cl)cc1)C[C@]31CN(C1)S(C)(=O)=O,viability index,[1],0.931 ± 0.066
C/C=C/c1ccc2c(c1)O[C@H](CN(C)C(=O)Nc1ccc(OC)cc1)[C@H](C)CN([C@@H](C)CO)S2(=O)=O,viability index,[1],0.988 ± 0.013
CC(C)NC(=O)Nc1ccc2c(c1)C(=O)N(C)[C@H]1CC[C@H](CC(=O)NCc3ccc(F)cc3)O[C@H]1CO2,viability index,[1],0.919 ± 0.034
O=C(Nc1ccc2c(c1)[C@@H]1C[C@H](CC(=O)N3CCc4ccccc4C3)O[C@@H](CO)[C@@H]1O2)c1ccc2c(c1)OCO2,viability index,[1],0.991 ± 0.038
COc1ccccc1C#Cc1ccc([C@@H]2[C@@H](C#N)N(C(=O)C3CCC3)[C@@H]2CO)cc1,viability index,[1],1.15 ± 0.082
O=C(Cc1cccnc1)N1CC(=O)N2[C@H](C1)[C@@H](c1ccc(/C=C/c3ccccc3)cc1)[C@@H]2CO,viability index,[1],1 ± 0.029
CC(C)(C)S(=O)N1Cc2cc(C(=O)NCc3ccc4c(c3)OCO4)nc(-c3cccc(-c4cc5ccccc5o4)c3)c2[C@H]1CCO (stereo partly drawn),viability index,[1],0.656 ± 0.04
COc1cccc(C#Cc2ccc([C@@H]3[C@@H](C#N)N(C(=O)C4CCCCC4)[C@H]3CO)cc2)c1,viability index,[2],0.7 ± 0.1
Cc1ccc(S(=O)(=O)N(C)C[C@@H]2OCc3ccccc3-c3c(n(C)c4ccccc34)C(=O)N([C@@H](C)CO)C[C@@H]2C)cc1,viability index,[2],0.728 ± 0.062
CCS(=O)(=O)Nc1ccc2c(c1)C(=O)N(C)[C@H]1CC[C@H](CC(=O)NCCCN3CCOCC3)O[C@@H]1CO2,viability index,[1],1.03 ± 0.07
CO[C@H]1CN(C)C(=O)c2cc(NS(=O)(=O)CC(F)(F)F)ccc2OC[C@@H](C)NC[C@H]1C,viability index,[1],1.07 ± 0.0046
COc1cccc(S(=O)(=O)N(C)C[C@H]2OCc3ccccc3-c3c(n(C)c4ccccc34)C(=O)N([C@H](C)CO)C[C@@H]2C)c1,viability index,[1],0.975 ± 0.027
C[C@@H]1CN([C@@H](C)CO)C(=O)c2cc(NC(=O)Nc3ccccc3)ccc2O[C@H]1CN(C)Cc1ccccc1,viability index,[1],0.979 ± 0.015
O=C(Nc1ccccc1F)N1CC(=O)N2[C@@H](CO)[C@H](c3ccc(-c4cccnc4)cc3)[C@@H]2C1,viability index,[1],1.08 ± 0.028
CC(C)C#Cc1ccc([C@H]2[C@@H](CO)N3C(=O)CN(C(=O)Cc4ccccc4)C[C@@H]23)cc1,viability index,[1],1.07 ± 0.021
CCc1nc(N2[C@@H](C#N)[C@H](c3ccccc3-c3ccccc3C)[C@@H]2CO)sc1C,viability index,[1],0.81 ± 0.063
OC[C@@H]1[C@@H](c2ccc(C#Cc3ccccc3F)cc2)[C@H]2CN(CC3CCOCC3)CCCCN12,viability index,[1],0.852 ± 0.021
Cc1noc(C)c1NC(=O)N1C[C@@H](O)COC[C@H]2O[C@@H](CC(=O)N[C@@H]3CCN(Cc4ccccc4)C3)CC[C@@H]21,viability index,[1],0.994 ± 0.052
Cc1ccc(CN2CC(=O)N3[C@H](CO)[C@@H](c4ccc(-c5ccccc5F)cc4)[C@H]3C2)cc1,viability index,[1],1.05 ± 0.062
C[C@H](CO)N1C[C@H](C)[C@H](CN(C)S(=O)(=O)c2ccc(F)cc2)OCc2ccccc2-c2c(n(C)c3ccccc23)C1=O,viability index,[2],0.942 ± 0.045
COc1ccc2c3c([nH]c2c1)[C@@H](CO)N(Cc1nccs1)C[C@]31CN(Cc2ccncc2)C1,viability index,[1],1.02 ± 0.079
OC[C@H]1[C@@H](c2ccc(-c3ccc(F)cc3)cc2)[C@@H]2CN(CCC(F)(F)F)CCCCN12,viability index,[2],0.959 ± 0.057
C[C@H](CO)N1C[C@H](C)[C@@H](CN(C)C(=O)Nc2ccc(C(F)(F)F)cc2)Oc2ccc(NS(=O)(=O)c3ccc(Cl)cc3)cc2CC1=O,viability index,[1],0.917 ± 0.088
OC[C@H]1Nc2ccc(C#Cc3ccc(F)cc3)cc2[C@@H]2[C@H]1CCN2Cc1ccc2c(c1)OCO2,viability index,[1],1.06 ± 0.019
C[C@@H]1CN([C@@H](C)CO)C(=O)c2cccc(NC(=O)C3CC3)c2O[C@@H]1CN(C)C(=O)Nc1ccc(C(F)(F)F)cc1,viability index,[2],0.594 ± 0.06
C[C@H]1CCCCO[C@H](CN(C)C(=O)Nc2ccc(C(F)(F)F)cc2)[C@@H](C)CN([C@@H](C)CO)C(=O)c2cc(NS(=O)(=O)c3cn(C)cn3)ccc2O1,viability index,[1],1.01 ± 0.013
CN1CCN(C(=O)c2cc3c(c(-c4cccc(C5=CCCC5)c4)n2)[C@@H](CCO)N([S@](=O)C(C)(C)C)C3)CC1,viability index,[1],0.991 ± 0.024
CN1C(=O)c2cc(NC(=O)c3ccc(F)c(F)c3)ccc2OC[C@@H]2O[C@H](CC(=O)N3CCCCC3)CC[C@H]21,viability index,[1],0.986 ± 0.14
CC(C)NC(=O)Nc1cccc2c1O[C@@H](CN(C)C(=O)Nc1ccccc1)[C@@H](C)CN([C@@H](C)CO)C2=O,viability index,[1],1.04 ± 0.011
COc1ccc2c3c([C@H](CO)N(Cc4nccs4)C[C@]33CCN(CC4CCCC4)CC3)n(C)c2c1,viability index,[1],0.841 ± 0.028
COc1ccc2c3c([nH]c2c1)[C@H](CO)N(Cc1ccc(Cl)cc1)C[C@]31CCN(Cc2nccs2)CC1,viability index,[1],0.884 ± 0.047
CC(C)CC#Cc1ccc([C@H]2[C@@H](CO)N3CCCCN(C(=O)Nc4ccccc4)C[C@@H]23)cc1,viability index,[1],1.02 ± 0.057
COc1ccc(S(=O)(=O)N(C)C[C@H]2OCCCC[C@@H](C)Oc3ccc(NC(=O)Cc4ccccc4)cc3C(=O)N([C@@H](C)CO)C[C@@H]2C)cc1,viability index,[1],1.07 ± 0.17
N#Cc1cccc(-c2ccc3c(c2)[C@H]2[C@H](CCN2S(=O)(=O)c2ccc(F)cc2)[C@H](CO)N3)c1,viability index,[1],1.09 ± 0.017
O=C(C1CCCCC1)N1[C@H](CO)[C@@H](c2ccccc2)C12CN(Cc1cccc(Cl)c1)C2,viability index,[2],0.748 ± 0.048
O=C(c1ccncc1)N1CC(=O)N2[C@H](C1)[C@@H](c1ccc(-c3cccnc3)cc1)[C@@H]2CO,viability index,[2],0.891 ± 0.059
O=C(NCC[C@H]1CC[C@@H](NC(=O)c2ccncc2)[C@H](CO)O1)Nc1ccc(Cl)cc1,viability index,[1],1.17 ± 0.023
CO[C@@H]1CN(C)C(=O)c2cc(NC(=O)Nc3cccc(Cl)c3)ccc2OC[C@H](C)N(C(=O)Nc2c(C)noc2C)C[C@H]1C,viability index,[1],1.07 ± 0.019
C/C=C/c1ccc([C@H]2[C@H]3CNC[C@@H]2N3S(=O)(=O)c2ccccc2C)cc1,viability index,[1],1.04 ± 0.027
COCc1cn([C@@H]2C[C@@H]3O[C@@H](CO)CC[C@@H]3O[C@@H]2CCc2ccc(-c3ccc(OC)cc3)cc2)nn1,viability index,[2],0.811 ± 0.063
CCCNC(=O)N1[C@H](C#N)[C@H](c2ccc(C#Cc3ccc(F)cc3)cc2)[C@@H]1CO,viability index,[2],0.844 ± 0.021
O=C(Nc1ccccc1F)N1CCCCN2[C@H](CO)[C@H](c3ccc(/C=C/c4ccccc4)cc3)[C@H]2C1,viability index,[1],0.492 ± 0.14
O=C(c1cnccn1)N1CC(=O)N2[C@@H](CO)[C@H](c3ccc(-c4cccc(F)c4)cc3)[C@@H]2C1,viability index,[1],1 ± 0.049
CN(C)C(=O)c1cccc(-c2ccc3c(c2)[C@@H]2[C@@H](CCN2C(=O)c2cnccn2)[C@@H](CO)N3)c1,viability index,[1],1.12 ± 0.032
COc1ccc(S(=O)(=O)N(C)C[C@@H]2Oc3c(NC(=O)c4nc5ccccc5s4)cccc3C(=O)N([C@@H](C)CO)C[C@H]2C)cc1,viability index,[1],0.979 ± 0.043
C[C@H](CO)N1C[C@H](C)[C@@H](CN(C)C(=O)Nc2ccc3c(c2)OCO3)Oc2ccc(NC(=O)Nc3ccc(C(F)(F)F)cc3)cc2CC1=O,viability index,[2],0.755 ± 0.061
O=C(Cc1ccncc1)N1CC[C@@H]2[C@H]1c1cc(-c3ccccc3F)ccc1N[C@@H]2CO,viability index,[1],1.03 ± 0.046
COc1ccc2c3c([nH]c2c1)[C@H](CO)N(Cc1nccs1)C[C@]31CCN(Cc2cccnc2)CC1,viability index,[1],0.946 ± 0.081
